Assay results published in publication PMC4552634, “A New Set of Chemical Starting Points with Plasmodium falciparum Transmission-Blocking Potential for Antimalarial Drug Discovery” (PLoS ONE, 2015).
Like-named read-outs stand apart in the source and are kept apart here. The campaign covered roughly 13,000 compounds. About 3,200 (25%) showed an effect of 50% or more. Some of the results follow.

Tested on: P. falciparum stage V gametocytes
Parameters: BacTiter-Glo ATP luminescence viability of purified stage V gametocytes in 384-well plates, per cent inhibition versus DMSO
Conditions: 48 h, 5 µM, inhibitor

SMILES	% Inhibition [%]	% Inhibition (% Inhibition) [%]
O=C(NCCN1CCCC1)N1CCCN(c2ncnc3cc(-c4ccc(Cl)cc4)sc23)CC1 [TCMDC-134394]	-0.6581	
COCCNCc1ccc(-c2ccc(CNc3ccc4ncccc4c3)cc2)cc1 [TCMDC-140723]	92.65	
O=C(/C=C/c1ccc(Cl)c(Cl)c1)NCCCCCN1CCC(NC(=O)Nc2ccc(F)cc2F)CC1 [TCMDC-135712]	11.66	
Cc1cc(N2CCCN(C)CC2)nc(Nc2ccc(Cl)cc2)n1 [TCMDC-137009]	14.59	
CC(=O)N(C)c1ccc(C(=O)Nc2cccc(-c3cccc(-c4nc5c(C)cccc5[nH]4)c3)c2)cc1 [TCMDC-136850]	-24.43	
NC(N)=Nc1nc(-c2cccc(NC(=O)CCCCCCCON3C(N)=NC(N)=NC34CCCCC4)c2)cs1 [TCMDC-140420]	-29.14	
C/C=C1\CN2CC[C@H]1C[C@H]2[C@H](O)c1ccnc2ccc(OC)cc12 [TCMDC-138275]		1.908
COc1ccc(O)c(C(=O)NCCc2ccc(OC)c(-c3ccc(C(C)(C)C)cc3)c2)c1 [TCMDC-136183]	40.96	
CC[C@H](C)CNC(=O)c1cncc(-c2ccc(CNC3CCCC3)cc2)c1 [TCMDC-134232]	8.826	
CC1CCN(C(=O)C(Cc2c[nH]c3ccccc23)NS(=O)(=O)c2ccc(Cl)cc2)CC1 (stereo not shown) [TCMDC-124494]	54	
CCN1CCC(N(Cc2ccc(-c3ccc(C(F)(F)F)cc3)cc2)C(=O)Cn2c(CCc3cccc(F)c3F)cc(=O)c3cn(C)nc32)CC1 [TCMDC-141156]	59.01	
CC(=O)c1c[nH]c(C(=O)Nc2ccc(-c3cn4ccccc4n3)cc2)c1 [TCMDC-124599]	36.18	
CCCOc1cc(O)c(-c2n[nH]c(C)c2Oc2ccccc2)cc1CC [TCMDC-125714]	-75.18	
CO/C(=C\C=C\c1cc2cc(Cl)c(Cl)cc2[nH]1)C(=O)NCCCN1CCN(C2CCCCC2)CC1 [TCMDC-139296]	-42.38	
c1ccc(-c2[nH]c3ccccc3c2CN2CCC(N3CCCCC3)CC2)nc1 [TCMDC-141636]	54.53	
CCc1cccc(-n2nc(OCC(=O)NC3CCCC3)c3cccnc32)c1 [TCMDC-125160]	5.355	
Clc1ccc(-c2csc3ncnc(Cl)c23)cc1 [TCMDC-123811]	48.01	
O=C(/C=C/c1ccc(Cl)c(Cl)c1)NC1CCC(CN2CCC(c3nc4ccccc4n3CCCO)CC2)CC1 (stereo not shown) [TCMDC-140313]	5.954	
CNc1ccc(CNCc2cccc(-c3ccc(-c4nc5cccc(C)c5[nH]4)s3)c2)cc1.O=C(O)C(F)(F)F [TCMDC-132983]	78.71	
O=C(Nc1cccc(CN2CCCN(CC3CC3)CC2)c1)c1ccc(-c2ccccc2)cc1 [TCMDC-141846]	-26.45	
CN(C)CCOc1ccc(-c2cc(-c3ccncc3)c(-c3ccc(Cl)c(O)c3)o2)cc1 [TCMDC-141227]	36.77	
CN1CCCC(CN2CCN(Cc3cccc(-c4cccc(-c5nc6ccccc6[nH]5)c4)c3)CC2)C1 (stereo not drawn) [TCMDC-133912]	100.3	

SMILES	% Inhibition [%]	% Inhibition (% Inhibition) [%]
CCC(C)NS(=O)(=O)c1ccc2nc(Nc3ccc(C)cc3)n(C3CCCCC3C)c2c1 (stereo not shown) [TCMDC-136231]	-48.39	
O=C(NCC(NCCCNc1cc(=O)c2ccccc2[nH]1)c1cc(Br)cc(Br)c1)C1=CCCC1 (stereo not drawn) [TCMDC-140317]	-52.55	
Cc1cccc2nc(-c3cccc(-c4ccc(CNCCNC(=O)c5ccnn5C)cc4)c3)[nH]c12.O=C(O)C(F)(F)F [TCMDC-133007]	31.89	
O=C(O)c1ccc(-c2cnc3ccc(NC4CCC(O)CC4)nn23)cc1 (stereo not shown) [TCMDC-136692]	8.489	
O=C(Nc1cccc(CN2CCCN(Cc3ccc4c(c3)OCO4)CC2)c1)c1ccc2ccccc2c1 [TCMDC-141852]	-18.83	
O=C(O)C(F)(F)F.c1cc(-c2ccc(CNCCc3ccncc3)cc2)cc(-c2nc3ccccc3[nH]2)c1 [TCMDC-132553]	67.12	
CN(C)CCOc1ccc2c(=O)cc(CCc3cccc(F)c3F)n(CC(=O)N(C)Cc3ccc(-c4ccc(C(F)(F)F)cc4)cc3)c2c1 [TCMDC-141375]	124.4	
O=C(Nc1ccc(F)cc1F)NC1CCN(CCCCCNC(=O)C2CC2c2ccc(Cl)c(Cl)c2)CC1 (stereo not drawn) [TCMDC-136253]	-52.54	
Cc1cc(N(C)C2CCN(CC3CCCCC3)C2)nc(Nc2ccc(Br)cc2)n1 (stereo not shown) [TCMDC-137023]	-48.72	
CC(C)c1ncc(-c2ccncc2)c(C2CCC(CNC(=O)c3cccnc3)CC2)n1 (stereo not shown) [TCMDC-124825]	14.15	
CC(=O)Nc1ccc2[nH]cc(C3CCN(CC4CCN(C(=O)/C=C/c5ccc(Cl)c(Cl)c5)CC4)CC3)c2c1 [TCMDC-139853]	21.75	
O=C(/C=C/c1ccc(Cl)c(Cl)c1)NCCCCCN1CCC(NC(=O)Nc2cccc(Cl)c2F)CC1 [TCMDC-135721]	-53.7	
COc1cccc(Cc2c(C)nc3nc(N)nc(N)c3c2C)c1 [TCMDC-137650]	36.32	
CC(CN1CCN(C)CC1)C(=O)Nc1ccc(-c2ccc(-c3nc4ccc(F)cc4[nH]3)cc2)cc1 (stereo not shown) [TCMDC-136777]	4.283	
O=C(Nc1ccc(Cn2nc(Cl)c(N3CCCNCC3)cc2=O)cc1)Nc1ccc(-c2ccccc2)cc1 [TCMDC-141696]	-10.1	
CCCc1ccc(Nc2nc(C)cc(N(CC)CCCN3CCCCC3)n2)cc1 [TCMDC-132453]	39.01	
CC(=O)N(Cc1cccc(-c2ccc(CNCCc3ccccc3)cc2)c1)C1CCN(Cc2ccccc2)CC1 [TCMDC-140528]	44.2	
O=C(Nc1ccccc1)N(Cc1ccccc1-c1cccc(CNC2CCCC2)c1)C1CCN(Cc2ccccc2)CC1 [TCMDC-140581]	108.7	
COc1ccc(OCC(O)CN(Cc2ccccc2OC)C(=O)Nc2ccc(Br)cc2)cc1 (stereo not shown) [TCMDC-141494]	25.96	
N=C(N)c1ccc(Nc2nccc(Nc3nc(-c4ccccc4)cs3)n2)cc1 [TCMDC-136090]	-20.73	
CCCC(C)Nc1nc(C)cc(N[C@@H](Cc2ccccc2)C(=O)NCc2ccc(C)cc2)n1 (stereo partly drawn) [TCMDC-134894]	-11.47	
